# Assay results: PubChem BioAssay (Tox21)
# Inconclusive results are not listed. Unmarked numbers belong to inactive results. The source made the active and inactive calls. The call rests on the fitted dose curve; in most records, active means well fitted curve in the direction sought with a large enough effect in the repeat runs; inconclusive means weak or mixed curves; inactive means no such curve, though single readings can be large; an effect the other way counts as inactive or inconclusive.
# Assay: qHTS RealTime-Glo MT Cell Viability Assay in HEK293 cells - 8 hour (AID 1224887); further: nearly all actives have a fitted effect of over 50% in size; further: potency means the concentration at half of the fitted maximal effect; on activity change, negative = cytotoxicity: top concentration of the series differs between compounds
# Conditions: RealTime-Glo luminescence; series mostly up to 76.8 µM; activity change, negative = cytotoxicity: at the top concentration
# Outline: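 HEK293 + NanoLuc + prosubstrate, 600 cells/well; 5 h, 37 C/5% CO2; compound 23 nL in DMSO by pintool; 37 C; luminescence read at 0, 8, 16, 24, 32 and 40 h time points.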
# On the % scale 0 is the no-effect control and ±100 the full control effect.
Structure (SMILES),"activity change, negative = cytotoxicity",Potency
CCCC(=O)OCc1ccccc1,3.45%,–
CCCCCCCCC(=O)OCC(C)OC(=O)CCCCCCCC (stereo not drawn),0.198%,–
CC[C@H](NC(C)C)[C@H](O)c1ccc(O)c2[nH]c(=O)ccc12,-0.0196% [at 35.3 µM],–
O=C(O)c1ccncc1,0.644%,–
CCCCCCCCOCCCN,-19.5%,–
COc1cc(CNC(=O)CCCC/C=C/C(C)C)ccc1O,–,2.39 µM (active)
C[C@H]1C[C@H]2[C@@H]3CCC4=CC(=O)C=C[C@]4(C)[C@@]3(F)[C@@H](O)C[C@]2(C)[C@@]1(O)C(=O)COP(=O)(O)O,4.24%,–
CC(C)(C)N,5.36%,–
CNc1ccccc1,-2.84%,–
C=Cc1ccc(C=C)cc1,2.54%,–
C/C=C1\[C@H]2C=C(C)C[C@]1(N)c1ccc(=O)[nH]c1C2,10.2% [at 35.3 µM],–
O=C1OC(=O)C2CC=CCC12 (stereo not drawn),1.74%,–
CC1(C)C(=O)NC(=O)N1CO,-1.69%,–
Nc1ccc(C(=O)Oc2ccccc2)c(O)c1,-4.5% [at 35.3 µM],–
COC(=O)/C=C/C(C)=C\C=C\C(C)=C\C=C\C=C(C)\C=C\C=C(C)\C=C\C(=O)O,0.886%,–
O=c1[nH]nc(-c2ccc([N+](=O)[O-])o2)o1,6.9%,–
C/C(=C(\CCO)SS/C(CCO)=C(\C)N(C=O)Cc1cnc(C)nc1N)N(C=O)Cc1cnc(C)nc1N,17.3% [at 35.3 µM],–
O=[N+]([O-])c1cccc(I)c1,-3.13%,–
CC(=O)Nc1ccccc1O,-8.84%,–
CC1(COc2ccc(CC3SC(=O)NC3=O)cc2)CCCCC1 (stereo not drawn),0.294% [at 35.3 µM],–

Structure (SMILES),"activity change, negative = cytotoxicity",Potency
CC(=O)c1ccc(Cl)c(Cl)c1Cl,-23.4%,–
CC(=O)Oc1cccc2c1C(=O)c1c(OC(C)=O)cc(C(=O)O)cc1C2=O,10.4% [at 35.3 µM],–
CC1=C(C)C(=O)C(C(CCCCCC(=O)O)c2ccccc2)=C(C)C1=O (stereo not drawn),–,10.7 µM (active)
CO[C@@H]1COCC[C@@H]1N[C@@H]1CC[C@@](C(=O)N2CCc3ncc(C(F)(F)F)cc3C2)(C(C)C)C1,–,15.4 µM (active)
O=C(NC1CCN(CCc2c[nH]c3ccccc23)CC1)c1ccccc1,–,9.52 µM (active)
N#CCCCC(C#N)CCC#N (stereo not drawn),10.8%,–
C(/C=C/C=C/Nc1ccccc1)=Nc1ccccc1,-23.8%,–
CCC(C)C1N=C(C)C(C)S1 (stereo not drawn),3.71%,–
Cc1cc(C)n(CO)n1,-6.5%,–
CCOc1ccccc1O,-21%,–
CCC1=C(C)CN(C(=O)NCCc2ccc(S(=O)(=O)NC(=O)NC3CCC(C)CC3)cc2)C1=O (stereo not drawn),-6.92% [at 35.3 µM],–
O=C1c2ccccc2C(=O)c2c1ccc(O)c2O,-1.12% [at 35.3 µM],–
CC(C)C/C=C(\C=O)c1ccccc1,6.83%,–
CC(C)=CCC[C@H](C)CCO,-4.83%,–
Cc1ccc(NC=O)c(C)c1,14.4%,–
NC(=O)c1cc[n+](CC2=C(C(=O)[O-])N3C(=O)[C@@H](NC(=O)Cc4cccs4)[C@H]3SC2)cc1,1.1% [at 35.3 µM],–
[O-][n+]1ccc(Cl)cc1,8.19%,–
COc1ccc(/C=C/S(=O)(=O)NC(=O)c2ccc(C)cc2Cl)cc1,-1.31%,–
CCC(C(=O)O)c1ccc(N2Cc3ccccc3C2=O)cc1 (stereo not drawn),1.99% [at 35.3 µM],–

# Assay: A CellTox Green Cytotoxicity Assay to monitor cytotoxicity in HEK293 cells - 16 hour (AID 1224888); further: nearly all actives have a fitted effect of over 35% in size
# Conditions: CellTox Green fluorescence; series mostly up to 76.8 µM; activity change: at the top concentration
# Outline: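 Tox21 screen in HEK293: membrane-impermeant cyanine dye fluoresces on binding dead-cell DNA; compound pinned 5 h post-seeding, plates held at 37 C, signal read repeatedly through 40 h.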
row,Structure (SMILES),activity change
1,CCCC(=O)OCc1ccccc1,2.59%
2,CCCCCCCCC(=O)OCC(C)OC(=O)CCCCCCCC (stereo not drawn),-0.366%
3,CC[C@H](NC(C)C)[C@H](O)c1ccc(O)c2[nH]c(=O)ccc12,"3.35% [at 35.3 µM, hits give high values]"
4,O=C(O)c1ccncc1,0.761%
5,CCCCCCCCOCCCN,-9.82%
6,COc1cc(CNC(=O)CCCC/C=C/C(C)C)ccc1O,9.63%
7,C[C@H]1C[C@H]2[C@@H]3CCC4=CC(=O)C=C[C@]4(C)[C@@]3(F)[C@@H](O)C[C@]2(C)[C@@]1(O)C(=O)COP(=O)(O)O,-1.08%
8,CC(C)(C)N,-0.249%
9,CNc1ccccc1,-7.84%
10,C=Cc1ccc(C=C)cc1,-7.4%
11,C/C=C1\[C@H]2C=C(C)C[C@]1(N)c1ccc(=O)[nH]c1C2,"0.5% [at 35.3 µM, hits give high values]"
12,O=C1OC(=O)C2CC=CCC12 (stereo not drawn),-0.403%
13,CC1(C)C(=O)NC(=O)N1CO,6.79%
14,Nc1ccc(C(=O)Oc2ccccc2)c(O)c1,"16.5% [at 35.3 µM, hits give high values]"
15,COC(=O)/C=C/C(C)=C\C=C\C(C)=C\C=C\C=C(C)\C=C\C=C(C)\C=C\C(=O)O,1.02%
16,O=c1[nH]nc(-c2ccc([N+](=O)[O-])o2)o1,10.4%
17,C/C(=C(\CCO)SS/C(CCO)=C(\C)N(C=O)Cc1cnc(C)nc1N)N(C=O)Cc1cnc(C)nc1N,"-1.26% [at 35.3 µM, hits give high values]"
18,O=[N+]([O-])c1cccc(I)c1,14.4%
19,CC(=O)Nc1ccccc1O,13.6%
20,CC1(COc2ccc(CC3SC(=O)NC3=O)cc2)CCCCC1 (stereo not drawn),"21.5% [at 35.3 µM, hits give high values]"

row,Structure (SMILES),activity change
1,CC(=O)c1ccc(Cl)c(Cl)c1Cl,25.1%
2,CC(=O)Oc1cccc2c1C(=O)c1c(OC(C)=O)cc(C(=O)O)cc1C2=O,"-1.02% [at 35.3 µM, hits give high values]"
3,CC1=C(C)C(=O)C(C(CCCCCC(=O)O)c2ccccc2)=C(C)C1=O (stereo not drawn),"3.89% [at 35.3 µM, hits give high values]"
4,CO[C@@H]1COCC[C@@H]1N[C@@H]1CC[C@@](C(=O)N2CCc3ncc(C(F)(F)F)cc3C2)(C(C)C)C1,-9.93%
5,O=C(NC1CCN(CCc2c[nH]c3ccccc23)CC1)c1ccccc1,"-1.09% [at 35.3 µM, hits give high values]"
6,N#CCCCC(C#N)CCC#N (stereo not drawn),2.81%
7,C(/C=C/C=C/Nc1ccccc1)=Nc1ccccc1,6.67%
8,CCC(C)C1N=C(C)C(C)S1 (stereo not drawn),1.4%
9,Cc1cc(C)n(CO)n1,-0.749%
10,CCOc1ccccc1O,-6.9%
11,CCC1=C(C)CN(C(=O)NCCc2ccc(S(=O)(=O)NC(=O)NC3CCC(C)CC3)cc2)C1=O (stereo not drawn),"0.349% [at 35.3 µM, hits give high values]"
12,O=C1c2ccccc2C(=O)c2c1ccc(O)c2O,"0.329% [at 35.3 µM, hits give high values]"
13,CC(C)C/C=C(\C=O)c1ccccc1,8.73%
14,CC(C)=CCC[C@H](C)CCO,3.71%
15,Cc1ccc(NC=O)c(C)c1,9.46%
16,NC(=O)c1cc[n+](CC2=C(C(=O)[O-])N3C(=O)[C@@H](NC(=O)Cc4cccs4)[C@H]3SC2)cc1,"-1.78% [at 35.3 µM, hits give high values]"
17,[O-][n+]1ccc(Cl)cc1,-2.35%
18,COc1ccc(/C=C/S(=O)(=O)NC(=O)c2ccc(C)cc2Cl)cc1,-0.479%
19,CCC(C(=O)O)c1ccc(N2Cc3ccccc3C2=O)cc1 (stereo not drawn),"-1.71% [at 35.3 µM, hits give high values]"
